Experimental data: the supplement of paper PMC11732987, “Enantioselective OTUD7B fragment discovery through chemoproteomics screening and high-throughput optimisation” (Communications Chemistry, 2025)

These compounds were tested against COPS5 (UniProt Q92905) (assay: log2 ratio of Biotin-Ahx-Ub-VS probe labelling (fragment/DMSO); higher = less target engagement (more negative = stronger competition), active = hit call of the paper (q ≤ 0.05, log2 ratio ≤ -1)). Conditions: compound concentration: 200 uM; treatment time: 3 h.
COPS5, sequence (Q92905 whole entry, looked up, the tested form may be a part): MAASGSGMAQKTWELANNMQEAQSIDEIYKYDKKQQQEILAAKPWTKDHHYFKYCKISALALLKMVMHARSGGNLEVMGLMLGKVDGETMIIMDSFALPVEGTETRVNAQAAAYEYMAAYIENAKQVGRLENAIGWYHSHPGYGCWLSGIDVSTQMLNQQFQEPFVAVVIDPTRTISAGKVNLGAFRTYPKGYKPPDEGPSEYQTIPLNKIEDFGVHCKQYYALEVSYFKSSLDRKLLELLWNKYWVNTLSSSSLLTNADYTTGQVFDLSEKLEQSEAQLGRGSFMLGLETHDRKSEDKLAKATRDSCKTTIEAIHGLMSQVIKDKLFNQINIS
Protocol: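 Competitive ABPP in HEK293T cell lysate. Lysates were treated with each chloroacetamide fragment at 200 µM for 3 h, then with Biotin-Ahx-Ub-VS (0.5 µM, 1 h), NeutrAvidin-enriched and analysed by diaPASEF LC-MS/MS. Protein LFQ was median-normalised; average log2 ratio is fragment/DMSO from an unpaired t-test (n=3 treated, n=44 DMSO). Hits: q ≤ 0.05, log2 ratio ≤ -1, unique peptides ≥ 2.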

log2 ratio of Biotin-Ahx-Ub-VS probe labelling, inactive:
O=C(CCl)N[C@H]1CCS(=O)(=O)c2ccccc21 -0.0992
Cl.Cn1cnc2cc(CNC(=O)CCl)ccc21 -0.125
CN(Cc1nc2ccccc2[nH]1)C(=O)CCl.Cl -0.0146
O=C(CCl)N1CCN(C(=O)N2CCCCC2)CC1 -0.16
O=C(CCl)NCCc1ccc(F)cc1 0.0919
O=C(CCl)N1CCN(c2nc3ccccc3o2)CC1 -0.251
CC(c1ccccc1)N(C)C(=O)CCl (stereo not given) 0.082
O=C(CCl)Nc1ccc(Cl)c(F)c1 0.155
Cl.O=C(CCl)NCCN1CCc2ccccc21 0.365
CN(C(=O)CCl)c1nc2ccccc2s1 -0.0311
O=C(CCl)Nc1cc(Cl)ccc1C(=O)O 0.0271
CC(NC(=O)CCl)c1cnn(C2CC2)c1 (stereo not given) -0.244
Cl.O=C(CCl)N1CCn2cncc2C1 -0.298
Cl.Cn1nc2c(c1CNC(=O)CCl)CCCC2 -0.111
CS(=O)(=O)c1ccc(CNC(=O)CCl)cc1 0.0587
CN1C(=O)c2ccc(NC(=O)CCl)cc2C1=O -0.249
Cc1cc(CC(C)NC(=O)CCl)n[nH]1 (stereo not given) 0.0799
CNC(=O)Cn1cc(NC(=O)CCl)cn1 0.0739
CC(NC(=O)CCl)c1ccc2[nH]ncc2c1 (stereo not given) -0.00941
Cc1nnc(C(NC(=O)CCl)c2ccccc2)n1C (stereo not given) 0.37
Cc1c(NC(=O)CCl)c(=O)n(-c2ccccc2)n1C -0.0844
O=C(CCl)N1CCC[C@@H]1c1ccon1 -0.115
Cc1n[nH]c2c1CN(C(=O)CCl)CC2 0.184
N#Cc1ccccc1N1CCN(C(=O)CCl)CC1 -0.271
CS(=O)(=O)N1CCCN(C(=O)CCl)CC1 0.193
CC(NC(=O)CCl)c1noc(Cc2ccccc2)n1 (stereo not given) 0.201
CN(C)C(=O)c1ccc(NC(=O)CCl)cc1 0.125
COCC1C=CCCN1C(=O)CCl (stereo not given) -0.00365
O=C(CCl)N1CCC(S(=O)(=O)c2ccc(F)cc2)CC1 -0.0227
Cc1ccccc1OCC(=O)N1CCN(C(=O)CCl)CC1 0.104
O=C(CN1CCN(C(=O)CCl)CC1)Nc1cccc(F)c1 0.273
O=C(CCl)N1CC2(CCOCC2)C1 0.161
Cc1noc(C)c1CNC(=O)CCl 0.13
C[C@@H](NC(=O)CCl)c1cccc(C#N)c1 -0.193
Cc1cc(Cl)ccc1NC(=O)CCl -0.176
Cc1noc(N2CCN(C(=O)CCl)CC2)n1.Cl -0.17
O=C(CCl)N1CCc2[nH]c3ccccc3c2C1 -0.0163
Cc1ncsc1CCNC(=O)CCl 0.936
N#Cc1ccc(CNC(=O)CCl)cc1 0.228
O=C(CCl)NCc1cccc(F)c1 0.17
